Many of the other results were omitted from the sample, so hits are more common in it than they were.
CD40 NFkB inh – CD40 pathway inhibition in BL2 cells; inhibition, % at 10 µM; AID 1053188; BL2 NF-kB luciferase reporter, CD40L-induced, 4 h; 83,000 compounds, 0.94% hits;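 active = mean inhibition of at least 50% with a set share of replicates also reaching that level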;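 also: 0% = neutral control wells and 100% = IKK inhibitor VII at 50 µM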
Active calls of the source: *; ! = not active in a repeat; [ ] = dose if it differs, or a comment.

SMILES	CD40 NFkB inh
N#C[C@H]1[C@H](c2ccc(C#Cc3ccccc3F)cc2)[C@@H](CO)N1C(=O)C1CCCCC1	62*
C[C@H]1CN(C)C(=O)Cc2ccccc2O[C@@H]1CN(C)C	-2
CC(C)[C@@H]1C(=O)N[C@H](c2ccc3c(c2)OCO3)CC=CC[C@H](C)Oc2ccccc2C(=O)N1C (mixture of isomers)	9
CC(C)[C@@H]1C(=O)N[C@H](c2ccc3c(c2)OCO3)CC=CC[C@@H](C)Oc2ccccc2C(=O)N1C (mixture of isomers)	-1
CCCNC(=O)[C@H]1[C@H](CO)[C@H]2Cn3c(ccc(-c4ccc(F)cc4)c3=O)[C@H]2N1CC1CC1	1[25 µM]
C=C1C(=O)OC2C1C(OC(=O)C(C)=CC)CC(=C)C1C(O)C3OC3(C)C21O (stereo not given)	33
CN(C)C(=O)c1cccc(-c2ccc(C3[C@H]4CNC[C@@H]3N4CC3CCCCC3)cc2)c1 (stereo not given in full)	-8
N#C[C@H]1[C@H](c2ccccc2-c2ccc(F)cc2)[C@H](CO)N1C(=O)NC1CCCCC1	13[25 µM]
COc1ccc(C(=O)/C=C/Sc2nc3ccccc3o2)cc1	75*
CN1c2ccc(Br)cc2[C@H]2[C@H](CCN2S(=O)(=O)c2ccccc2F)[C@H]1CO	-1[25 µM]
O=[N+]([O-])c1ccc2c(c1)c(-c1ccccc1)nc1nncn12	1
COc1ccc(C#Cc2ccc([C@@H]3[C@H]4CN(C(=O)c5ccncc5)CCCCN4[C@H]3CO)cc2)cc1	-16[25 µM]
CC(C)Sc1nc2ccccc2c(=O)[nH]1	6
NS(=O)(=O)c1ccc(N/N=C/c2ccccn2)c([N+](=O)[O-])c1	2
O=[N+]([O-])c1ccc(S(=O)Cc2ccccc2)c([N+](=O)[O-])c1 (stereo not given)	106*
CN1c2ccc(C#Cc3ccccc3)cc2[C@H]2[C@H](CCN2S(=O)(=O)c2ccccc2F)[C@H]1CO	3
O=C(C[C@@H]1C[C@@H]2c3cc(NC(=O)C4CCC4)ccc3O[C@@H]2[C@@H](CO)O1)NCc1ccccn1	-2[25 µM]
Cc1ccc(N2CC(C(=O)Nc3nccs3)CC2=O)cc1Cl (stereo not given)	61*
O=S1(=O)N=C(SCCO)c2ccccc21	-11
C[C@@H]1CN(C)C(=O)Cc2ccccc2O[C@H]1CN(C)C(=O)OC(C)(C)C	-4
C[C@@H]1CN([C@H](C)CO)C(=O)c2ccccc2-c2ccccc2CO[C@@H]1CN(C)CC1CC1	-8[25 µM]
Cn1c(=O)c(C(=O)c2ccccc2)c(O)c2ccccc21	6
COc1ccccc1C(=O)Nc1nc(-c2ccc3c(c2)OCCO3)cs1	50*
CCN1C(=O)C(CC(=O)Nc2ccc(F)cc2)N(Cc2ccco2)C1=S (stereo not given)	37*
O=C(C[C@H]1C[C@H]2c3cc(NC(=O)NC4CCCCC4)ccc3O[C@H]2[C@H](CO)O1)NC1CCCC1	-6
SMILES	CD40 NFkB inh
CCC1(c2ncc[nH]2)Cc2ccccc2O1 (stereo not given)	-4[25 µM]
N#C[C@H]1[C@@H](c2ccc(C#Cc3ccc(F)cc3)cc2)[C@H](CO)N1C(=O)C1CCC1	6[25 µM]
COc1ccc2c3c(n(C)c2c1)[C@@H](CO)N(C(=O)c1ccccn1)CC31CN(C(=O)Cc2ccccc2)C1	-24[25 µM]
COC(=O)[C@H]1[C@H](CO)[C@H]2Cn3c(ccc(C4=CCCC4)c3=O)[C@H]2N1CC1CCOCC1	4[25 µM]
CC(C)C#Cc1ccc([C@@H]2[C@@H](C#N)N(C(=O)c3ccccn3)[C@@H]2CO)cc1	-11[25 µM]
COc1ccc(OC)c(NC(=O)CN(Cc2ccc(F)cc2)C2CCCCC2)c1	20
N#C[C@@H]1[C@H](c2ccc(C#Cc3ccccc3F)cc2)[C@@H](CO)N1C(=O)C1CCC1	81*
N#C[C@H]1[C@H](c2ccc(C#CC3CCCC3)cc2)[C@@H](CO)N1C(=O)Nc1ccc(F)cc1	29
CC(=NNC(=O)c1ccncc1)c1ccccc1O	-48
Cc1ncn(-c2ccc(C(=O)Oc3ccccc3)cn2)n1	38*
COc1ccccc1NC(=O)N(C)C[C@@H]1OCc2ccccc2-c2c(n(C)c3ccccc23)C(=O)N([C@H](C)CO)C[C@@H]1C	9
O=C(C[C@H]1CC[C@@H](NS(=O)(=O)c2ccccc2F)[C@@H](CO)O1)NCCCN1CCOCC1	3[25 µM]
Cc1nc(-c2ccc(F)cc2)c(CC(=O)N(C)CC(=O)Nc2cccc(F)c2)s1	54*
CNC[C@H]1Oc2ccc(NS(C)(=O)=O)cc2CC(=O)N(C)C[C@@H]1C	16
O=C(COC(=O)Cc1ccc(F)cc1)NC1CCCCCC1	14
O=C(NC1CCCC1)c1nc2c(nnn2Cc2cccc(Cl)c2)c(=O)[nH]1	22
COc1ccc2c3c(n(C)c2c1)[C@H](CO)N(C)CC31CCN(S(=O)(=O)c2cccc(F)c2)CC1	-4[25 µM]
O=C(Oc1ccccc1C(=O)Oc1ccccc1)c1cccnc1	-10
COc1ccc(C[C@@H]2CCn3nncc3COC[C@H](c3ccccc3)NC2=O)cc1	-6[25 µM]
O=C(NCc1ccccn1)c1cc(-c2ccccc2)on1	-24
C[C@H]1CN(C)C(=O)Cc2ccccc2O[C@@H]1CN(C)S(C)(=O)=O	4
CCOC(=O)c1cc(-c2cccs2)[nH]n1	-11
COc1ccc(N2CCN(C(=O)Cn3c(=O)c4cccn4c4cccnc43)CC2)cc1	-5
CCn1c(-c2ccccc2)c(C(=O)CCl)c2ccccc21	22
CO[C@H]1CN(C)C(=O)c2ccc(NC(=O)C3CCC3)cc2OC[C@@H](C)N(Cc2cccnc2)C[C@H]1C	4
SMILES	CD40 NFkB inh
N#C[C@@H]1[C@@H](c2ccc(C#Cc3ccccc3F)cc2)[C@@H](CO)N1C(=O)C1CC1	0
C[n+]1c(-c2ccccc2)cc2c(=Cc3ccc([N+](=O)[O-])cc3)c3ccccc3n21	110*
CNC[C@H]1Oc2c(NC(C)=O)cccc2C(=O)N(C)C[C@@H]1C	2
C[C@@H]1CN([C@@H](C)CO)C(=O)c2c(c3ccccc3n2C)-c2ccccc2CO[C@H]1CN(C)C(=O)Nc1ccccc1C(F)(F)F	64*[25 µM]
N#C[C@H]1[C@@H](c2ccc(C#Cc3cccc(F)c3)cc2)[C@H](CO)N1C(=O)C1CCCC1	-6
Cc1c(CCOC(=O)CC23CC4CC(CC(C)(C4)C2)C3)sc[n+]1CC(=O)c1ccccc1	70*
c1cc2c(cc1C1=Nn3c(nnc3C3CCCCC3)SC1)OCO2	8
Nc1nc(N)c2cc(Sc3cccc(C(F)(F)F)c3)ccc2n1	31
C[C@H]1CN(C)C(=O)Cc2cc(N(C)C)ccc2O[C@@H]1CN(C)S(C)(=O)=O	2
Cc1[nH]c2ccccc2c1CC#N	-1
N#Cc1cccc(-c2ccc(C3[C@@H]4CN(C(=O)C5CC5)C[C@H]3N4)cc2)c1 (stereo not given in full)	76*!
CC[C@@H]1C/C=C\C[C@H](c2ccc(OC)cc2OC)NC(=O)[C@H](C)CC(=O)N1	-2[25 µM]
O=C(Nc1ccc(C(F)(F)F)cc1)N1C[C@@H]2N[C@H](C1)C2c1ccc(-c2cccc(F)c2)cc1 (stereo not given in full)	70*
CO[C@@H]1CN(C)C(=O)c2cc(NC(=O)c3ccc4c(c3)OCO4)ccc2OC[C@H](C)N(CCC(F)(F)F)C[C@@H]1C	17[25 µM]
CC(C)[C@@H](C)NC(=O)N(C)C[C@@H]1OCc2ccccc2-c2c(n(C)c3ccccc23)C(=O)N([C@H](C)CO)C[C@H]1C	0

Screens: PubChem, Broad Institute
